From PubChem
An excerpt weighted towards active compounds, which were near 2.9% of everything screened.
Nrf2 inh = Nrf2 qHTS screen for inhibitors | AID 504444, 2011 | A549 ARE-Fluc reporter, luciferase luminescence, 18-24 h | actives 2.1% (n = 360,000) | Potency, µM (highest dose often 46 µM), most hits filed as inhibitors; also: nearly all actives have a fitted effect of over 60% in size
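Quantitative HTS in A549 cells stably bearing an antioxidant response element-firefly luciferase construct. Inhibition of Nrf2-driven transcription was scored by luminescence after 18-24 h of compound exposure at 37 °C.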
Nrf2 activator = qHTS of Nrf2 Activators. actives 0.31% (n = 410,000). Potency, µM (doses to about 46.1 µM), hits mostly activators. AREc32 ARE-luciferase reporter (MCF7-derived line), luminescence, 24 h; also: nearly all actives have a fitted effect of over 65% in size
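AREc32 cells carrying an ARE-driven firefly luciferase reporter were seeded at 1000 cells/well in OPTI-MEM with 5% FBS, then exposed to compound for 24 hr at 37 deg C. Luminescence was read with Steady-Glo after 30 min at RT.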
ATXN2 expr inh = Primary qHTS for Inhibitors of ATXN expression | Potency, µM (titrated, usually from 57 µM), hits mostly inhibitors | AID 1745845, 2022 | actives 0.72% (n = 360,000) | HEK-293 ATXN2-luciferase reporter, luminescence, 24 h; also: nearly all actives have a fitted effect of over 55% in size
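qHTS (up to 57 uM final) was run with 24 h compound exposure of reporter cells at 37 °C. Each well was multiplexed: SteadyGlo luminescence measured ATXN2-luciferase expression after a fluorogenic Gly-Phe-AFC viability readout (25 uM final).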
A549 tox-1 = Nrf2 qHTS screen for inhibitors: counterscreen for cytotoxicity. A549 ARE-Fluc cells, CellTiter-Fluor viability, 18-24 h. Potency, µM (highest dose often 46 µM), hits mostly inhibitors. actives 0.16% (n = 390,000). AID 504648, 2011
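A549 ARE_Fluc cells in 5% FBS OPTI-MEM were exposed to compounds in concentration-response for 18-24 h at 37 deg C. Viability was read by CellTiter-Fluor fluorescence (Ex 405/Em 525) after 30 min, before the luciferase read.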
ATXN viability = Viability Counterscreen for Primary qHTS for Inhibitors of ATXN expression; actives 0.49% (n = 400,000); Potency, µM (titrated, usually from 56.7 µM), most hits filed as cytotoxic; AID 651635, 2014; S2 cells (HEK-293 line with an ATXN2-luciferase reporter) viability, CellTiter-Fluor protease fluorescence, 24 h; also: nearly all actives have a fitted effect of over 40% in size
FLuc enzyme inh = Nrf2 qHTS screen for inhibitors: Purified Fluc Biochemical Counterscreen for Hit Validation. purified firefly luciferase, luminescence inhibition. actives 4% (n = 1,400). AID 720522, 2013. Potency, µM (top dose mostly 57.5 µM), most hits filed as inhibitors. shares compounds with Nrf2 inh; also: nearly all actives have a fitted effect of over 65% in size
Target sequence (P08659 whole entry, looked up): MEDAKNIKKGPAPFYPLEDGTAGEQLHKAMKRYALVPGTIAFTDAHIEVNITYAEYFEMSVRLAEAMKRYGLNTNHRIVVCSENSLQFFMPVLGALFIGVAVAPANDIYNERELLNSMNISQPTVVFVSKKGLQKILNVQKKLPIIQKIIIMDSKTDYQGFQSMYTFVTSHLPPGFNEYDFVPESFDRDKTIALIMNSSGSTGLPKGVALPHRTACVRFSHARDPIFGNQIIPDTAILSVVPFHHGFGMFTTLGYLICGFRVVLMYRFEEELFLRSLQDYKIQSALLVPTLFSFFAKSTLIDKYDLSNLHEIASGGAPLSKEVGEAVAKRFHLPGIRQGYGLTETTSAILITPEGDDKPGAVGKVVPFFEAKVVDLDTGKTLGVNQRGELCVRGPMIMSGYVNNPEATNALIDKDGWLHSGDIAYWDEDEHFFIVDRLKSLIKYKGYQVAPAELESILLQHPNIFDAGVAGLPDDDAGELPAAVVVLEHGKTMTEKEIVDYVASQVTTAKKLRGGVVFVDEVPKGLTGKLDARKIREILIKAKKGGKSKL
A549 tox-2 = Nrf2 qHTS screen for inhibitors: A549 ARE-Fluc Cytotoxicity Counterscreen for Hit Validation; Potency, µM (series often up to 46.1 µM), most hits filed as inhibitors; A549 ARE-Fluc cells, cytotoxicity counterscreen; actives 2% (n = 1,400); shares compounds with Nrf2 inh;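 also: cells exposed to compounds for 18 to 24 hours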
Nrf2 ARE inh = Nrf2 qHTS screen for inhibitors: Nrf2 A549 ARE-Fluc Confirmation Assay for Hit Validation; A549 ARE-firefly luciferase reporter, luminescence; shares compounds with Nrf2 inh; actives 74% (n = 1,400); Potency, µM (titrated, usually from 46.1 µM), most hits filed as inhibitors; AID 720524, 2013; also: nearly all actives have a fitted effect of over 65% in size
Of the large screens only hits and unclear results are named; the others gave an inactive call (follow-up assays come after a bar, where shown); ! = not active in a repeat. Calls follow the shape of the dose curve; as a rule, active = well fitted curve in the direction sought with a large enough effect; inconclusive = small, poorly fitted or top-dose-only effect, or another doubt; inactive = no such curve, though single readings can be large; an effect the other way counts as inactive or inconclusive.

CCC(Sc1nc2ccccc2c2nc(CCn3cncc3C)nn12)C(=O)Nc1cccc(OC)c1 (stereo not drawn)	A549 tox-1 inconclusive, ATXN viability inconclusive (no result: Nrf2 inh)
S=C(NCC1CCCO1)NC1CCCCC1 (stereo not drawn)	ATXN viability inconclusive
CCc1nc(N)nc(N)c1-c1ccc(N(C)Cc2ccccc2)c([N+](=O)[O-])c1	Nrf2 inh 1.3µM, ATXN2 expr inh 19µM, ATXN viability inconclusive | FLuc enzyme inh inactive | A549 tox-2 inactive | Nrf2 ARE inh 1.2µM
COc1ccc(-c2c(C#N)c(SCC(=O)c3cc4ccccc4oc3=O)nc(C)c2C(=O)Nc2ccccc2)cc1	Nrf2 inh 6.5µM, ATXN viability inconclusive | FLuc enzyme inh inactive | A549 tox-2 inactive | Nrf2 ARE inh 15µM
COc1ccccc1Nc1ncc(C(=O)Nc2ccc(OC)c(OC)c2)c2ccccc12	none
COC(C(=O)C(O)C(C)O)C1Cc2cc3cc(OC4CC(OC5CC(O)C(O)C(C)O5)C(O)C(C)O4)c(C)c(O)c3c(O)c2C(=O)C1OC1CC(OC2CC(OC3CC(O)C(OC)C(C)O3)C(O)C(C)O2)C(O)C(C)O1 (stereo not drawn)	Nrf2 inh 0.116µM, ATXN2 expr inh 10µM, A549 tox-1 inconclusive, ATXN viability inconclusive | FLuc enzyme inh inactive | A549 tox-2 inactive | Nrf2 ARE inh 0.366µM
CC(C)Cn1cnc2c(SCc3ccccc3)nc(N)nc21	none
O=C(Nc1ccccc1)N1CCN(c2ccc(C(F)(F)F)cn2)CC1	Nrf2 inh 6.5µM, ATXN2 expr inh inconclusive | FLuc enzyme inh inactive | A549 tox-2 inactive | Nrf2 ARE inh 9.2µM
COc1ccc2nc(NC(=O)c3nc(S(=O)(=O)Cc4ccccc4)ncc3Cl)sc2c1	Nrf2 activator inconclusive, A549 tox-1 inconclusive (no result: ATXN2 expr inh, ATXN viability)
CC1(C)C(=O)N(OCc2ccccc2)C(C)(C)C(=O)N1OCc1ccccc1	ATXN viability inconclusive
C[C@H]1C[C@@H]2[C@H]([C@@H](O)C[C@@]3(C)[C@H]2CC[C@]3(O)C(=O)CO)[C@@]2(C)C=CC(=O)C=C12	Nrf2 inh 0.026µM | FLuc enzyme inh inactive | A549 tox-2 inactive | Nrf2 ARE inh 0.033µM
CC1=C(C(=O)OCc2ccc3c(c2)OCO3)C(c2ccc(F)cc2)NC(=O)N1 (stereo not drawn)	Nrf2 inh 4.1µM, ATXN2 expr inh inconclusive, ATXN viability inconclusive | FLuc enzyme inh inactive | A549 tox-2 inactive | Nrf2 ARE inh 8.2µM
CC(C)CC(=O)N1CCN(S(=O)(=O)c2ccc(C3CCCCC3)cc2)CC1	Nrf2 inh 8.2µM | FLuc enzyme inh inactive | A549 tox-2 inactive | Nrf2 ARE inh inconclusive
CCN(CC)C(=O)c1ccc2nc3ccccc3nc2c1	Nrf2 inh 1.5µM, A549 tox-1 inconclusive | FLuc enzyme inh inconclusive | A549 tox-2 inconclusive
CCC(NC(=O)c1cc(COc2ccc(C)nc2)on1)c1ccc(C)cc1 (stereo not drawn)	Nrf2 inh 8.2µM | FLuc enzyme inh inactive | A549 tox-2 inactive | Nrf2 ARE inh inconclusive
COc1ccc(COC(=O)C2=C(C)NC(=O)NC2c2cccc(Br)c2)cc1 (stereo not drawn)	Nrf2 inh inconclusive, ATXN2 expr inh inconclusive, ATXN viability inconclusive | FLuc enzyme inh inactive | A549 tox-2 inactive | Nrf2 ARE inh inconclusive
Cc1nn(-c2ccc(NC(=O)c3ccncc3)cc2)c(C)c1Cl	Nrf2 inh 3.7µM, ATXN2 expr inh inconclusive | FLuc enzyme inh inactive | A549 tox-2 inactive | Nrf2 ARE inh 7.3µM
O=C(NCc1ccccc1)C1=C[C@H](c2csc3ccccc23)C[C@H](OCc2ccc(CO)cc2)O1	Nrf2 inh inconclusive, ATXN viability inconclusive
COc1ccc(N(C(=O)CCl)C(C)(C(=O)Nc2c(C)cccc2C)c2ccccn2)cc1 (stereo not drawn)	none
Cn1c(=O)c2[nH]c(CCCCCCCCc3nc4ccccc4[nH]3)nc2n(C)c1=O	Nrf2 inh 8.2µM, ATXN viability inconclusive | FLuc enzyme inh inactive | A549 tox-2 inactive
CCCCCCn1c(NCC)nc2c1c(=O)n(C)c(=O)n2C	Nrf2 inh 3.7µM | FLuc enzyme inh inactive | A549 tox-2 inactive | Nrf2 ARE inh 5.8µM
O=C(Nc1cccc(S(=O)(=O)C(F)F)c1)c1ccc(S(=O)(=O)N2CCCC2)cc1	Nrf2 inh 5.8µM, ATXN2 expr inh inconclusive, A549 tox-1 inconclusive, ATXN viability inconclusive | FLuc enzyme inh inactive | A549 tox-2 inactive | Nrf2 ARE inh inconclusive
O=C(/C=C/c1ccc(Cl)cc1)NC(=S)Nc1ccc(NC(=O)c2ccco2)cc1	Nrf2 inh 0.82µM | FLuc enzyme inh inactive | A549 tox-2 inactive | Nrf2 ARE inh 0.82µM
CCC(Sc1ncccc1Nc1ccccn1)C(=O)O (stereo not drawn)	none (no result: ATXN2 expr inh)
Cc1nc(N2CCCCC2)sc1C(=O)c1cccc([N+](=O)[O-])c1	Nrf2 inh 2.91µM | FLuc enzyme inh inactive | A549 tox-2 inactive | Nrf2 ARE inh inactive
CCOC(=O)C1(c2csc(N)n2)COC(=O)C1 (stereo not drawn)	Nrf2 inh inconclusive
Cn1c(-c2ccccc2)c[n+]2c1-c1ccccc1C2	Nrf2 inh inconclusive (no result: ATXN2 expr inh) | FLuc enzyme inh inactive | A549 tox-2 inactive | Nrf2 ARE inh 1.6µM
O=C(CSc1c2c(nc3ccc(Cl)cc13)CCCC2)NCc1ccccc1Cl	none (no result: ATXN2 expr inh, ATXN viability)
CCOC(=O)O[C@]1(C(=O)COC(=O)CC)CC[C@H]2[C@@H]3CCC4=CC(=O)C=C[C@]4(C)[C@H]3[C@@H](O)C[C@@]21C	Nrf2 inh 0.058µM | FLuc enzyme inh inactive | A549 tox-2 inactive | Nrf2 ARE inh 0.058µM
Cc1ccc(-c2cn(S(=O)(=O)c3ccc(C)cc3)nc2N)cc1	none (no result: Nrf2 inh)
CC(=O)Nc1ccc(NC(=O)c2c(-c3ccccc3)noc2C)cn1	Nrf2 inh 7.3µM | FLuc enzyme inh inactive | A549 tox-2 inactive | Nrf2 ARE inh 9.2µM
CC[n+]1ccccc1/C=C1\Sc2ccc(C)cc2N1C	Nrf2 inh 6.51µM, ATXN2 expr inh 3.98µM, A549 tox-1 inconclusive, ATXN viability inconclusive | FLuc enzyme inh inactive | A549 tox-2 inactive | Nrf2 ARE inh 2.91µM
COP(=O)(OC)c1ccc(NCc2cc(O)ccc2O)cc1	Nrf2 activator inconclusive, A549 tox-1 inconclusive
CC(C)=CCC/C(C)=C/CC/C(C)=C/C(=O)OCC(=O)[C@@]1(O)CC[C@H]2[C@@H]3CCC4=CC(=O)C=C[C@]4(C)[C@H]3[C@@H](O)C[C@@]21C	none (no result: Nrf2 inh, Nrf2 activator, A549 tox-1)
CN1/C(=C/c2cccc[n+]2CCO)Sc2ccccc21	Nrf2 inh inconclusive
